Data reported in ChEMBL document CHEMBL3988442, “University of Dundee, Small-Polar-MMV Screening Library” (2021).

What was measured:
[1] = biological target: T1, Aspartate--tRNA(Asp/Asn) ligase (Mycobacterium tuberculosis (strain ATCC 25618 / H37Rv)) (UniProt P9WFW3); assay: Assay for Asp RNA synthetase-1 from Mycobacterium tuberculosis; format: functional; parameters: scale not given: direction of the effect not stated beside the values; settings: 30 µM; note: in the data most compounds retested in dose-response had high values
T1 sequence (whole entry): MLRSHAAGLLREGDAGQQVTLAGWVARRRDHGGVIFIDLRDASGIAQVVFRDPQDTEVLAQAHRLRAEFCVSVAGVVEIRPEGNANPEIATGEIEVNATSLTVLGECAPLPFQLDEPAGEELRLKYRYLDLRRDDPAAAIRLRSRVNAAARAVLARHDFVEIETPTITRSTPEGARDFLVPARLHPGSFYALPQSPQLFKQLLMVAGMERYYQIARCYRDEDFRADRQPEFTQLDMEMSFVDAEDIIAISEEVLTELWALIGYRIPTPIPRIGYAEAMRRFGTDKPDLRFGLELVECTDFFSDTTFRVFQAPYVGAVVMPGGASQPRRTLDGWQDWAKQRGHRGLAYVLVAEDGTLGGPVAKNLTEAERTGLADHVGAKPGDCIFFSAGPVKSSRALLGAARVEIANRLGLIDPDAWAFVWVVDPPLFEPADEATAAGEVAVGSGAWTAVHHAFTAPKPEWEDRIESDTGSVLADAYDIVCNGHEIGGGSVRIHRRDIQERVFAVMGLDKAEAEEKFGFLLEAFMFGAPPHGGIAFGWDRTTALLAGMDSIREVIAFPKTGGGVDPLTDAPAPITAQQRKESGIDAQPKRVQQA

[2] = biological target: Shiga toxin 2 (Escherichia coli O157:H7) (UniProt P09385+P09386); assay: E. coli 0.157:H7 Shiga Toxin SOP - stx2 screening assay; format: functional; parameters: scale not given: direction of the effect not stated beside the values; settings: 30 µM

| Compound | Percent Effect [1] [%] | Percent Effect [2] [%] |
| --- | --- | --- |
| COC1CCCN(Cc2nc(Cc3ccccc3F)no2)C1 (centres undefined) | -7.18 | 6.38 |
| Fc1cccc(CN2CCO[C@H]3[C@@H](OCc4ccccn4)CC[C@@H]32)c1 | 0.564 | -1.04 |
| Cn1ccc(C(=O)NC2CCC23CCN(Cc2cccnc2)CC3)c1 (centres undefined) | 0.843 | -5.95 |
| CC1CN(Cc2nccn2C)CCN1c1ccc2nncn2n1 (centres undefined) | -6.07 | -28.7 |
| Cc1nn(C)c2c(NCc3cccnc3)nc(C3CC3)nc12 | 8.74 | -7.86 |
| COCC1CC2(CCN(C(=O)c3ccc(OC)c(Cl)c3)CC2)CO1 (centres undefined) | 0.918 | -4.71 |
| Cc1nnc2n1CCN(C(=O)c1cn(-c3ccccc3Cl)nn1)C2 | -0.98 | -42.4 |
| O=C(c1ccco1)N1CC[C@H]2[C@H]1CCN2CC1CCOCC1 | 1.99 | -28 |
| O=C(Nc1cc(F)ccc1OCC1CCCO1)c1ccccn1 (centres undefined) | 2.54 | 37.1 |
| O=C(CCOc1ccccc1)N1CCC(Nc2cccnn2)CC1 | 4.24 | 6.7 |
| Cc1cc(N2CCC(Cc3ccccc3)CC2)nc(-c2ccncc2)n1 | -0.602 | -32.9 |
| CCCn1nc(C)c(CNC(=O)C2COc3c(cccc3OC)C2)c1C (centres undefined) | 0.114 | -6.29 |
| CC1CN(CC(=O)Nc2cccnc2)CCN1c1nccs1 (centres undefined) | 0.466 | 7.04 |
| CCC1CN(C(=O)c2ccccc2N2CCCC2)CCN1C(C)C (centres undefined) | -4.91 | 12.2 |
| CC(C)Cc1cc(NC(=O)c2ccc[nH]2)n(C)n1 | -0.121 | 7.24 |
| CCN(CC)CCNC(=O)c1ccn(COc2cc(C)cc(C)c2)n1 | -3.4 | -48.5 |
| Cc1ccc(N(C)C2CCN(C(=O)CCc3ccco3)CC2)nn1 | 2.42 | -5.22 |
| Cc1nc(C2CCCN(C(=O)c3cccc(S(C)(=O)=O)c3)C2)no1 (centres undefined) | -2.72 | -6.27 |
| CCN(C(c1cccnc1)c1ccc2c(c1)CCO2)S(C)(=O)=O (centres undefined) | -3.44 | -49.4 |
| C[C@H]1C[C@@H]2CCN(C(=O)c3cccn3C)C[C@H]2O1 | -3.96 | -0.37 |
| c1cc(CN2CCCC(c3noc(C4CC4)n3)C2)no1 (centres undefined) | -0.285 | 4.12 |
| CCN(C)Cc1cnc(S(=O)(=O)CC)n1CCOC | -5.11 | -0.758 |
| COc1ccc(NC(=O)NC(C)c2nc[nH]n2)cc1 (centres undefined) | -1.71 | 5.29 |
| Cc1ccc(-n2nnc(C(=O)NS(C)(=O)=O)c2C2CC2)cc1 | 0.379 | -7.97 |

| Compound | Percent Effect [1] [%] | Percent Effect [2] [%] |
| --- | --- | --- |
| CCc1nccn1C1CCCN(C(=O)c2cnc3ccccc3n2)C1 (centres undefined) | 1.02 | 11.4 |
| CN(Cc1ccccc1)C1COC2(CCN(Cc3nccs3)CC2)C1 (centres undefined) | -2.36 | -24.7 |
| O=C(C1CCCc2[nH]ncc21)N1CCCC1 (centres undefined) | 2.61 | -4.59 |
| CCCn1[nH]cc/c1=N\C(=O)CN1CCc2c(nc(C(C)C)n2C)C1 | 1.84 | 1.47 |
| CC1CCCCN1c1nc2c(c(=O)[nH]1)CCN(Cc1cccnc1)C2 (centres undefined) | 1.98 | -8.32 |
| COc1ccc(-c2nc(CN3CCc4c(ncn4C)C3)cs2)cc1 | -3.7 | -71.2 |
| CC(=O)NCC(=O)N1CCC2(CC1)CN(c1cccnc1)C(=O)CO2 | 2.37 | -4.09 |
| CCN(C)S(=O)(=O)N(CC)Cc1ccc2c(c1)OCO2 | 3.49 | 12.6 |
| Cc1cccn2c(=O)cc(CN3CCCCC3Cn3cncn3)nc12 (centres undefined) | -0.0141 | -18.4 |
| Cc1nc(C)n(CC2CCCCN2Cc2ncc(C(C)(C)C)o2)n1 (centres undefined) | -7.07 | -41 |
| COc1cccc(COCC(=O)N2CCCC(N3CCCC3)CC2)c1 (centres undefined) | -5.12 | 12.6 |
| CC(C)c1cc(NC(=O)CN2CCCC2Cn2cccn2)on1 (centres undefined) | -1.29 | 29.8 |
| CNS(=O)(=O)c1cccc(CNc2ccc(C(F)(F)F)nn2)c1 | -3.88 | 14.2 |
| CCc1cnc(C)nc1NCCN1CCCCCC1 | 4.13 | -69.6 |
| O=C(Cc1ccsc1)N1CCn2cc(CN3CCCC3)nc2C1 | -0.684 | -12 |
| N#Cc1ccc(CNCC(C(=O)N2CCOCC2)c2ccccc2)cc1 (centres undefined) | 24.2 | -26 |
| Cc1nc(C)n(CC2CCCCN2CC(=O)Nc2cccnc2)n1 (centres undefined) | -1.56 | 7.21 |
| CN(C)C(=O)N1CCOCC2(CCN(c3ncccn3)C2)C1 (centres undefined) | 0.466 | 10 |
| CCc1nnsc1C(=O)N1CCOC(c2nc(C)n[nH]2)C1 (centres undefined) | -2.08 | -18.3 |
| Cc1nc(C)n(CC2CCCN(CCCOc3ccccc3)C2)n1 (centres undefined) | 0.568 | 8.48 |
| c1ncn(CC2CN(CC3CCCC3)CCO2)n1 (centres undefined) | 2.9 | -0.78 |
| Cc1cc(C)c(CNC(=O)N2CCN(c3cnccn3)CC2)c(=O)[nH]1 | -0.167 | 9.86 |
| Cc1cnn(CC2CCCN2C(=O)c2cnc3n[nH]c(C)c3c2)c1 (centres undefined) | -3.6 | -40.6 |
